# Records with an inconclusive call do not appear. The source holds several records for some structures; these can differ, active in one and inactive in another. Active and inactive are the calls of the source. The call rests on the fitted dose curve; in most records, active means well fitted cell-killing curve with a large enough effect in the repeat runs; inconclusive means weak or mixed curves; inactive means no such curve, though single readings can be large or run the other way.
# Assay: qHTS assay for identifying genotoxic compounds that show differential cytotoxicity against isogenic chicken DT40 cell lines with known DNA damage response pathways - Rad54/Ku70 mutant cell line (AID 743015); further: nearly all actives have a fitted effect of over 60% in size
# Conditions: DT40 Rad54/Ku70 mutant viability, CellTiter-Glo, 40 h; series mostly up to 66.8 µM; activity change, negative = cytotoxicity: at the top concentration
# From the text: National Center for Advancing Translational Sciences [NCATS]
# NIH Chemical Genomics Center [NCGC]
# U.S. Environmental Protection Agency [EPA]
# National Institutes of Environmental Health Sciences [NIEHS]
# National Toxicology Program [NTP]
# U.S. Food and Drug Administration [FDA]
# DNA repair pathways play a critical role in cellular homeostasis by repairing DNA damage induced by endogenous processes and xenobiotics. Isogenic chicken DT40 cell lines deficient in different DNA repair pathways can be used to identify genotoxic compounds and aid in characterizing the nature of the DNA damage induced. Two DNA repair-deficient cell lines with disrupted genes, Rad54/Ku70 or Rev3, were used to screen the Tox21 10K compound library. Possible genotoxicity was based on the presence of a significant increase in cytotoxicity in one or more of the DNA repair-deficient cell lines compared to that observed in the parental DNA repair-proficient cell line. CellTiter Glo viability assay (Promega, Madison, WI) was used to measure cell viability in these cells after compound treatment. This assay includes the data from the Rad54/Ku70 mutant cell line.
# Tox21 Assay Protocol Summary:
# 300 DT40 mutant cells in 5 uL/well were dispensed into white, solid-bottom 1536-well plates using a Multidrop Combi (ThermoFisher Scientific, Waltham, MA) dispenser. After the assay plates were incubated at 37 C/5% CO2 for approximately 0.5 hour, 23 nL of compounds dissolved in DMSO, positive controls or DMSO only was transferred into the assay plate by a pintool work station (Kalypsys, San Diego, CA). The assay plates were incubated at 37 C/5% CO2 for 40 hours. After 5 uL per well of CellTiter-Glo reagent was added into each well of the assay plates, the plates were incubated for 30 min at room temperature and the luminescence intensity of the plates was measured using a ViewLux (PerkinElmer, Shelton, CT) plate reader.
# On the % scale 0 is the no-effect control and ±100 the full control effect; potency means the concentration at half of the fitted maximal effect.
SMILES,Potency,"activity change, negative = cytotoxicity"
c1cc(CN2CCCCC2)cc(OCCCNc2nc3ccccc3s2)c1,23.7 µM (active),
C=CCOCC(O)CS(=O)(=O)O (stereo not given),,1.42% [at 95.1 µM] (inactive)
CC(C)(O)C(=O)c1ccc(OCCO)cc1,,4.64% (inactive)
C1=C\CC/C=C\CC/C=C\CC/1,,-9.96% (inactive)
C1C2OC2C2C1C1CC2C2OC12 (stereo not given),,-1.95% [at 95.1 µM] (inactive)
OC[C@H]1O[C@@H]2O[C@H]3[C@H](O)[C@@H](O)[C@@H](O[C@H]4[C@H](O)[C@@H](O)[C@@H](O[C@H]5[C@H](O)[C@@H](O)[C@@H](O[C@H]6[C@H](O)[C@@H](O)[C@@H](O[C@H]7[C@H](O)[C@@H](O)[C@@H](O[C@H]8[C@H](O)[C@@H](O)[C@@H](O[C@H]9[C@H](O)[C@@H](O)[C@@H](O[C@H]1[C@H](O)[C@H]2O)O[C@@H]9CO)O[C@@H]8CO)O[C@@H]7CO)O[C@@H]6CO)O[C@@H]5CO)O[C@@H]4CO)O[C@@H]3CO,,-2.08% [at 30.7 µM] (inactive)
CCCc1ccc(N)cc1,,0.604% (inactive)
COc1ccc(NC(C)=O)cc1,,-0.544% [at 95.1 µM] (inactive)
CCCCC1CCCCC(=O)O1 (stereo not given),,-5.17% (inactive)
O=[N+]([O-])c1ccc(CCO)cc1,,10.1% (inactive)
CC(C)COC(=O)c1ccccc1O,,-26% (inactive)
CC(C)(C)CC(C)(C)N,,0.927% (inactive)
COc1cc(CCC(C)=O)ccc1O,,-3.18% (inactive)
C=CCn1c(=O)n([C@@H]2O[C@H](CO)[C@@H](O)[C@H]2O)c2nc(N)[nH]c(=O)c21,,0.0855% (inactive)
N#CCN(CC#N)CCN(CC#N)CC#N,,13.9% (inactive)
c1ccc(SCCSc2ccccc2)cc1,,-1.05% (inactive)
O=C(O)c1ccccc1-c1ccc(C(F)(F)F)cc1,,4.76% (inactive)
C=CC(=O)N1CCOCC1,,0.745% (inactive)
CCOC(=O)Cn1c(=O)sc2cccc(Cl)c21,,-3.59% (inactive)
CC(=O)CCc1ccc(O)cc1,,10.8% (inactive)

SMILES,Potency,"activity change, negative = cytotoxicity"
O=S(=O)(c1cccc2cnccc12)N1CCCNCC1,,-6.87% (inactive)
COC(C(=O)O)c1ccccc1 (stereo not given),,-1.53% (inactive)
[O-][N+](=Nc1ccccc1)c1ccccc1,26.6 µM (active) and inactive,
CN1[C@@H]2CC[C@H]1CC(NC(=O)n1c(=O)[nH]c3ccccc31)C2 (stereo not given in full),,4.11% (inactive)
CSc1nc(NC2CC2)nc(NC(C)(C)C)n1,54.5 µM (active),
NS(=O)(=O)c1cc2c(cc1Cl)NC(CSCc1ccccc1)=NS2(=O)=O,,0.258% [at 30.7 µM] (inactive)
CCCCOCC(C)OCC(C)O (stereo not given),,7.2% [at 95.1 µM] (inactive)
CCN(CC)C(=O)c1ccc(O)c(OC)c1,inactive,
CCCCCOC(=O)Nc1nc(=O)n([C@@H]2O[C@H](C)[C@@H](O)[C@H]2O)cc1F,,4.1% (inactive)
Cc1c(C)n(CCN(C)C)c2ccc(C(=O)OCCN(C)C)cc12,13.3 µM (active),
C=C(C)C1CC=C(C)C(O)C1 (stereo not given),,-1.64% [at 95.1 µM] (inactive)
c1ccc(CCCc2ccccn2)cc1,,-7.75% (inactive)
CCCC(C)C(=O)O (stereo not given),,0.23% (inactive)
Cc1ccc(Nc2ccc(O)c3c2C(=O)c2ccccc2C3=O)cc1,,-2.91% (inactive)
NCCN1CCNC1=O,,-2.31% (inactive)
Cc1ccccc1Br,,0.615% (inactive)
CCCCCC[C@@H](CCC)C(=O)O,,11.4% (inactive)
COC(=O)CCCCCCCCC(=O)OC,,0.372% [at 95.1 µM] (inactive)
CC(C)(O)Cc1ccccc1,,1.62% (inactive)
CCCCNc1ccccc1,,14.3% (inactive)
